Assay results reported in PubChem BioAssay.
Calls of active or inactive are those of the source. Unless noted, no rule for the calls is given here.

What was measured:
[1] = system: XIP peptide (Xip251-270) binding; experiment: XIP fragment 251-270 binding compounds – biochemical, small-molecule microarray, fluorescence 635/667 nm, 0.1 µg/mL protein, primary screen (AID 1182); conditions: fluorescent protein binding, 635 nm, higher = more signal, called active from +8 up or from −8 down
[2] = system: XIP peptide (Xip251-270); experiment: compounds binding XIP fragment 251-270 – biochemical, small-molecule microarray, fluorescence 635/667 nm, 0.5 µg/mL protein, primary screen (AID 1183); conditions: fluorescence 635 nm, higher = more signal
[3] = blood-stage malaria parasite viability loss – strain 3D7, DAPI fluorescence, 100 nL, primary screen (AID 1184);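 also: parasites grown inside human red blood cells in medium with human serum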; conditions: P. falciparum 3D7 growth, 3 d, higher = more signal
[4] = target: Homeobox protein Hox-A13 (Mus musculus) (UniProt Q62424); experiment: disruptors of Hoxa13 oligonucleotide interaction – biochemical, fluorescence polarization, labeled oligonucleotide, primary screen (AID 1185); conditions: Hoxa13:DNA binding, 15 min, higher = more signal, called active from +8 up or from −8 down
Homeobox protein Hox-A13 (Mus musculus), sequence (Q62424 whole entry, looked up): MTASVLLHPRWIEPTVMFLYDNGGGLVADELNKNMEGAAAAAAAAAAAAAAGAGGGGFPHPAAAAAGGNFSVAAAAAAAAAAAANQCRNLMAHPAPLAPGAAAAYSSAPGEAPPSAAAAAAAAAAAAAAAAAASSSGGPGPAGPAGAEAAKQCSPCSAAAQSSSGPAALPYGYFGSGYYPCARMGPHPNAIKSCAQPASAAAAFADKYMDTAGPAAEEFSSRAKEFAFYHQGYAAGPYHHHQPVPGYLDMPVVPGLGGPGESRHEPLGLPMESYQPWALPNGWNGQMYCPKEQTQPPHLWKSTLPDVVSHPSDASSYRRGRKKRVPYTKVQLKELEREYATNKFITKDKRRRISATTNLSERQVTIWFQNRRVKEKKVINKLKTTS

[5] = blockers of DNA damage checkpoint Chk1 activation – imaging, HeLa, hydroxyurea, phospho-Chk1 antibody, percent positive cells, primary screen (AID 1186); conditions: hydroxyurea-induced phospho-Chk1 immunofluorescence imaging, higher = more signal
[6] = blockers of DNA damage checkpoint Chk1 activation – imaging, HeLa, hydroxyurea, phospho-Chk1 nuclear intensity, primary screen (AID 1187); conditions: hydroxyurea-induced phospho-Chk1 immunofluorescence imaging, higher = more signal

Row | Compound | composite z-score [1] | composite z-score [2] | z-score [3] | z-score [4] | z-score [5] | z-score [6]
1 | CCOC(=O)C[C@H]1[C@H](OC(=O)c2ccccc2-c2ccccc2)[C@@H](NC(=O)c2ccc3ccccc3c2)c2cc(OCCCO)ccc2N1C(=O)c1ccccc1 | -0.323 (inactive) | 0.306 | -1.72 | -2.39 (inactive) | 0.185 (inactive) | 0.361 (inactive)
2 | C[N+](C)(C)CCCCCCNC(=O)[C@@H]1C[C@@H]2C(=O)N3CCC[C@H]3C(=O)N2[C@@H]1c1ccc(O)cc1 | 0.45 (inactive) | 0.723 | 0.0301 | -1.82 (inactive) | -0.265 (inactive) | 0.127 (inactive)
3 | C=CCN1C(=O)[C@]2(CCC(=O)OC(C)(C)C)N=C(c3ccc(OCCCO)cc3)O[C@@H]2c2ccccc21 | 0.0041 (inactive) | 0.464 | -1.34 | -2.63 (inactive) | -0.646 (inactive) | -0.541 (inactive)
4 | COCC(=C=CC[C@H](O)c1ccc(CO)o1)CCO | -0.224 (inactive) | 0.297 | 1.08 | -3.75 (inactive) | 0.625 (inactive) | 0.295 (inactive)
5 | COC(=O)c1c(CC[C@@H](CO)NC(=O)N[C@@H](C)Cn2cc(-c3ccccn3)nn2)oc(C(C)=O)c1C(=O)OC | 1.29 (inactive) | 0.881 | -1.89 | 0.452 (inactive) | -0.207 (inactive) | 0.363 (inactive)
6 | COC(=O)[C@]1(CCS(=O)(=O)c2ccccc2)N=C(c2ccc(OCCCO)cc2)O[C@@H]1c1ccccc1N=[N+]=[N-] | 1.48 (inactive) | 0.836 | -2.36 | -3.34 (inactive) | -0.265 (inactive) | -0.364 (inactive)
7 | Cc1ccc(F)cc1S(=O)(=O)N[C@@H]1CCN(Cc2ccc(Br)cc2)C1 | -0.238 (inactive) | -0.192 | -0.999 | -5.43 (inactive) | 0.0663 (inactive) | -0.335 (inactive)
8 | CC(=O)NCCCC[C@@H]1NC(=O)[C@@H]2C[C@H](C(=O)NCCCCCN)[C@H](c3ccc(O)cc3)N2C1=O | 0.0292 (inactive) | 0.891 | -1.13 | -3.21 (inactive) | 0.156 (inactive) | 0.317 (inactive)
9 | C=CCC(OC(C)=O)[C@@H]1[C@@H](N(Cc2ccc(-c3cccc(C(F)(F)F)c3)o2)C(=O)c2ccc(-c3ccccc3)cc2)c2cc(OCCCO)ccc2N1C(=O)Cc1ccc2ccccc2c1 (some centres not stated) | -0.186 (inactive) | -0.738 | -0.694 | -1.1 (inactive) | 0.345 (inactive) | 0.291 (inactive)
10 | CC(C)=C1C(=O)C(c2ccccc2)=C2CN3C(=O)N(CCc4ccccc4)C(=O)[C@]3(Cc3ccc(C(F)(F)F)cc3)[C@H]21 | 1.05 (inactive) | -0.498 | -0.503 | -1.59 (inactive) | 0.551 (inactive) | 0.465 (inactive)
11 | CCCC=C(CCC)[C@@H](NS(=O)(=O)c1ccc(C(F)(F)F)cc1)c1ccccc1 | 0.25 (inactive) | -0.0998 | -1.5 | -0.64 (inactive) | -0.0215 (inactive) | -0.157 (inactive)
12 | COc1ccc(CCNC(=O)[C@@H]2c3ccccc3C(=O)N(C3CCCCC3)[C@H]2c2ccc(CO)cc2)cc1 | 0.09 (inactive) | 0.658 | -1.76 | -3.32 (inactive) | 0.183 (inactive) | -0.0923 (inactive)
13 | CC1CC/C=C\[C@H]2OC34C=CCN(c5ccc(Cl)cc5)C(=O)[C@H]3N(C(C)CO)C(=O)[C@]4(C)C2C(=O)O1 (some centres not stated) | -0.103 (inactive) | -0.279 | -0.111 | -4.76 (inactive) | 0.558 (inactive) | -0.11 (inactive)
14 | O=C(Cc1ccccc1)[C@H]1C2C=CCCC(c3ccccc3)=C2CN1Cc1ccccc1 (some centres not stated) | 1.11 (inactive) | -0.0929 | 0.979 | -2.16 (inactive) | -0.171 (inactive) | 0.213 (inactive)
15 | CCOC(=O)C1=CC[C@@H](c2ccccc2)N(S(=O)(=O)c2ccc(C)cc2)[C@H]1c1ccccc1 | 0.267 (inactive) | 0.528 | -1.67 | 0.268 (inactive) | 0.339 (inactive) | -1.24 (inactive)
16 | CO[C@H]1O[C@H](CO)[C@@H](OC(=O)Nc2ccc3c(c2)OCO3)[C@H](OC(=O)Nc2ccc3c(c2)OCO3)[C@@H]1OC(=O)Nc1ccc2c(c1)OCO2 | 1.12 (inactive) | 0.904 | -2.31 | -4.7 (inactive) | -0.187 (inactive) | -0.119 (inactive)

Row | Compound | composite z-score [1] | composite z-score [2] | z-score [3] | z-score [4] | z-score [5] | z-score [6]
17 | O=C(C1N=C(c2ccc(OCCCO)cc2)N(c2ccccc2)O1)N1CCCCC1 (configuration not stated) | 2.64 (inactive) | 0.814 | -0.603 | -3.7 (inactive) | -0.216 (inactive) | 0.153 (inactive)
18 | [N-]=[N+]=Nc1ccccc1C[C@]1(C(=O)N2CCOCC2)COC(c2ccc(OCCCO)cc2)=N1 | 0.373 (inactive) | 0.666 | -2.03 | -6.82 (inactive) | -0.488 (inactive) | -0.338 (inactive)
19 | C#CCN([C@@H](Cc1ccccc1)C(=O)OC)[C@@H](/C=C/C1CC1)[C@H](O)Cc1ccccc1 | -0.0272 (inactive) | -0.194 | -1.12 | -6.42 (inactive) | -0.121 (inactive) | 0.134 (inactive)
20 | CCOC(=O)C[C@H]1[C@H](OC(=O)c2cc3ccccc3oc2=O)[C@@H](NC(=O)c2ccc3ccccc3n2)c2cc(OCCCO)ccc2N1C(=O)Cc1ccc(OC)cc1 | -0.816 (inactive) | 0.71 | -1.42 | -3.15 (inactive) | 0.458 (inactive) | -0.301 (inactive)
21 | C=C[C@H](C)[C@H](OC(=O)Nc1ccc(SC)cc1)c1ccc(OCCO)cc1 | 2.81 (inactive) | 0.232 | -0.563 | -5.1 (inactive) | -1.34 (inactive) | -0.511 (inactive)
22 | CCCCCCc1nc(Cc2cc(OC)c(OC)c(OC)c2)cc2c1[Si](C(C)C)(C(C)C)OC2 | 0.181 (inactive) | 0.0776 | -2.67 | -3.54 (inactive) | -1.16 (inactive) | -0.743 (inactive)
23 | COCCOC(=O)N1C(=O)[C@@]2(c3cc(C#CC4=CCCCC4)ccc31)[C@H](C(=O)Nc1nc3ccccc3s1)[C@H]1C(=O)O[C@H](c3ccccc3)[C@H](c3ccccc3)N1[C@@H]2c1ccc(O)cc1 | -0.0082 (inactive) | 0.751 | -0.259 | -0.148 (inactive) | -0.0232 (inactive) | -0.0288 (inactive)
24 | CCOC(=O)C[C@H]1[C@H](OC(=O)c2cc3ccccc3oc2=O)[C@@H](NC(=O)CC(C)C)c2cc(OCCCO)ccc2N1C(=O)c1ccc2ccccc2n1 | 2.46 (inactive) | 0.46 | -0.533 | -4.43 (inactive) | -0.121 (inactive) | -0.507 (inactive)
25 | Cc1ccc(C(C)CC(O)C2C=CC3C(=O)N(c4ccccc4)C(=O)C3N2Nc2ccccc2)o1 (configuration not stated) | 0.0436 (inactive) | 0.518 | -0.54 | -1.12 (inactive) | -0.179 (inactive) | -0.508 (inactive)
26 | CC1CC/C=C\[C@H]2OC34C=CCN(c5ccc6ccccc6c5)C(=O)[C@H]3N(CCCO)C(=O)[C@@H]4C2C(=O)O1 (some centres not stated) | -0.103 (inactive) | 0.327 | 0.293 | -5.63 (inactive) | 0.486 (inactive) | 0.104 (inactive)
27 | C[N+](C)(C)CCCC[C@@H]1NC(=O)[C@@H]2C[C@H](C(=O)NCCCCCCN)[C@H](c3cccc(OCCO)c3)N2C1=O | 1.52 (inactive) | 0.771 | -0.133 | -3.34 (inactive) | -0.529 (inactive) | -0.386 (inactive)
28 | CCOC(=O)C[C@H]1[C@H](OC(=O)c2ccc(C(=O)c3ccccc3)cc2)[C@@H](NC(=O)CC(C)C)c2cc(OCCCO)ccc2N1C(=O)c1ccccc1 | 0.786 (inactive) | 0.671 | 1.38 | -3.51 (inactive) | 0.309 (inactive) | -0.0385 (inactive)
29 | CCCCC(=C=CC[C@H](O)c1ccc(OCCO)cc1)CCO | 0.0643 (inactive) | 0.256 | -1.17 | -4.31 (inactive) | -0.373 (inactive) | -0.317 (inactive)
30 | NCCCCCNC(=O)[C@@H]1C[C@@H]2C(=O)N[C@@H](CCCCN)C(=O)N2[C@@H]1c1ccc(O)cc1 | 0.439 (inactive) | 0.827 | -1.56 | 1.23 (inactive) | -0.484 (inactive) | -0.497 (inactive)
31 | CCCC#C[Si](O[C@H](CC)c1cn([C@H](C)c2ccccc2)nn1)(C(C)C)C(C)C | 0.062 (inactive) | 0.78 | -0.285 | -0.652 (inactive) | -0.673 (inactive) | -0.399 (inactive)
32 | COCCOC(=O)N1C(=O)[C@@]2(c3cc(C#CC4(O)CCCCCC4)ccc31)[C@H](C(=O)N1CCc3cc(OC)c(OC)cc3C1)[C@H]1C(=O)O[C@H](c3ccccc3)[C@H](c3ccccc3)N1[C@@H]2c1ccc(OCCO)cc1 | 0.402 (inactive) | 0.62 | -2.25 | 2.15 (inactive) | -0.149 (inactive) | -0.247 (inactive)
